Assay outcomes from PubChem.
Compounds with a hit are over-represented: about 2.7% of the library has one in this group of screens.
MsrA inh: bovine MsrA enzyme inhibitors, primary screen, biochemical, absorbance, HTS; Methionine sulfoxide reductase A (Bos taurus); purified bovine MsrA, absorbance read-out; inhibition, % at 15.5 µM; 0.75% of 360,000 active; AID 651718, 2012; in the data active means inhibition above about 4.5%;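 further: 0% = vehicle wells with enzyme and 100% = reference inhibitor wells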
rCAG RNA binder: binders of r(CAG) RNA repeats, primary screen, biochemical, fluorescence; r(CAG) RNA repeat, TO-PRO-1 dye displacement fluorescence; inhibition, % at 3 µM; 1.3% of 370,000 active; AID 651821, 2012;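 active means inhibition above the plate cutoff, the mean of all test compounds on that plate plus 3 SD, cut at about 35% in these data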;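 further: 0% = DMSO alone and 100% = 100 µM mitoxantrone as full dye displacement; higher means more dye released from RNA so lower well fluorescence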
MsrA act: bovine MsrA enzyme activators, primary screen, biochemical, absorbance, HTS. Methionine sulfoxide reductase A (Bos taurus). AID 602163, 2012. 0.3% of 360,000 active. purified bovine MsrA, absorbance read-out. activation, % at 10.6 µM; in the data active means activation above about 7.5%;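 further: 0% = vehicle and 100% = reference activator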
NadD block: inhibitors of S. aureus NadD, primary screen, biochemical, colorimetric, uHTS; 0.78% of 360,000 active; inhibition, % at 20 µM; purified NadD enzyme, colorimetric absorbance read-out; AID 602399, 2012; in the data active means inhibition above about 26%
rCAG bind conf: small molecules binding CAG repeat RNA – biochemical, fluorescence, confirmation; shares compounds with rCAG RNA binder; r(CAG) RNA repeat, TO-PRO-1 dye displacement fluorescence; inhibition, % at 3 µM; 70% of 4,300 active; AID 652065, 2013;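 active means inhibition above a per-plate cutoff, the mean inhibition of sample wells plus 3 SD, cut at about 35% in these data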;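 further: loss of TO-PRO-1 fluorescence as compound displaces dye from 1x1 AA loop RNA; 0% = DMSO only wells and 100% = 100 µM mitoxantrone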
DNA CAG counter: displacement of TO-PRO-1 from CAG DNA duplex, counter-screen for rCAG RNA repeat binder project, biochemical, fluorescence, TO-PRO-1 dye, d(CAG) DNA oligo; d(CAG) DNA oligo TO-PRO-1 dye displacement; shares compounds with rCAG RNA binder; inhibition, % at 3 µM; 94% of 4,300 active; AID 652068, 2013;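 active means inhibition above its plate's cutoff, the mean test-well inhibition plus 3 SD, cut at about 4.8% in these data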;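 further: 0% = DNA dye mix with DMSO and 100% = 100 µM mitoxantrone; hits displace the dye from DNA and so lower well fluorescence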
Active calls of the source: *; · = no result shown.

SMILES	MsrA inh	rCAG RNA binder	MsrA act	NadD block	rCAG bind conf	DNA CAG counter
C[C@@H]1CN([C@@H](C)CO)S(=O)(=O)c2ccc(/C=C/c3ccccc3)cc2O[C@@H]1CN(C)Cc1ccc(C(=O)O)cc1	2.2	59.8*	-2.4	15.7	65.8*	24.6*
CCN(CC)S(=O)(=O)c1cccc(C(=O)N/N=C/c2ccc(O)c(O)c2O)c1	3.8	53.3*	-7.8	4.8	55.3*	24.2*
CC(C)Oc1ccc(/C(O)=C2/C(=O)C(=O)N(CCN(C)C)C2c2cccs2)cc1 (stereo unspecified)	0.0	4.0	-3.1	0.3	·	·
COc1cccc(CN2C(=O)c3ccccc3S2(=O)=O)c1	0.0	-1.6	-7.5	-0.3	·	·
C(=C\c1ccccc1)/C=N/Nc1nc2ccccc2[nH]1	3.9	1.8	-6.7	-1.9	·	·
COc1ccc(S(=O)(=O)Nc2c(C(=O)O)[nH]c3ccc(OC)cc23)c(OC)c1	0.3	36.5*	-4.5	-6.1	23.7	10.4*
CSc1cccc(NC(=O)Nc2nc3c(C)cccc3s2)c1	-0.6	51.5*	-3.0	1.8	45.0*	34.1*
COc1ccc(-c2nn(-c3ccccc3)cc2/C=C/C(=O)O)cc1[N+](=O)[O-]	3.0	56.0*	-4.8	-5.5	48.2*	11.7*
O=[N+]([O-])c1c(Cl)cc(Cl)cc1Cl	0.4	1.0	·	·	·	·
C/C(=N/NC(=O)c1sc(NS(=O)(=O)c2ccccc2)nc1C)c1ccccc1	1.8	58.4*	0.0	8.9	34.5	7.1*
Cc1cccc(C(=O)Nc2nnc(S(=O)(=O)N(C)Cc3ccco3)s2)c1	3.0	36.5*	-5.0	-9.8	37.4*	13.5*
CN(C)c1ccc2cc(S(=O)(=O)O)cc(O)c2c1	1.7	59.0*	-2.3	1.9	33.2	10.3*
CCOC(=O)COc1ccc(Br)cc1/C=C\c1[nH]c(=O)[nH]c(=O)c1[N+](=O)[O-]	4.0	83.7*	-4.5	1.8	43.5*	10.5*
O=C(N[C@@H](Cc1ccc(Br)cc1)C(=O)O)OCC1c2ccccc2-c2ccccc21	-0.7	39.2*	1.9	0.7	69.3*	27.5*
COC/C=C/C1=CC2=CC(=O)C(C)(OC(=O)C3CCCC3)C(=O)C2=CO1 (stereo unspecified)	0.8	50.3*	-5.3	28.6	29.6	15.4*
CCc1nnc(NS(=O)(=O)c2ccc(NC(=O)c3ccc(Br)cc3)cc2)s1	0.0	60.1*	-4.0	-2.6	52.9*	13.0*
N#Cc1ccc(N2C(=O)[C@@H]3C(C(=O)C(c4ccccc4)c4ccccc4)=NN[C@@H]3C2=O)cc1	0.3	61.1*	-13.5	7.6	34.5	11.5*
Cc1ccc(Nc2nc3c([nH]2)c(=O)n(C)c(=O)n3C)cc1	-0.3	50.6*	2.0	-5.4	14.2	14.0*
Cc1ccc(NC(=O)c2ccc(Cl)c(NC(=O)c3cccs3)c2)cc1	0.5	1.4	-1.4	-8.2	·	·
Brc1ccc(/C=N/Nc2nncc(-c3ccccc3)n2)o1	2.2	0.0	·	·	·	·
O=C(NCC(c1ccco1)N1CCCCC1)c1ccc(S(=O)(=O)Nc2ccccc2Cl)cc1 (stereo unspecified)	0.0	43.1*	-3.5	-4.8	38.8*	8.8*
Cc1ccc(C(=O)Nn2cnc3scc(-c4cccs4)c3c2=O)c(O)c1	3.0	40.1*	-1.9	3.8	25.4	8.7*
CCOC(=O)CC1=NN(c2ccccc2)C(=O)C1	1.2	37.8*	2.6	-3.7	8.6	5.0*
CCOC(=O)C1=C(COC(=O)C2CC(=O)N(c3ccc(CC)cc3)C2)NC(=O)NC1C (stereo unspecified)	-0.6	-1.2	0.6	1.1	·	·
Cc1oc2c(cc(NS(=O)(=O)c3cccs3)c3ccccc32)c1C(=O)OC(C)C	2.0	37.4*	-7.5	-1.0	31.5	9.5*
SMILES	MsrA inh	rCAG RNA binder	MsrA act	NadD block	rCAG bind conf	DNA CAG counter
Cc1ccc(S(=O)(=O)Nn2cnnc2)cc1	-1.0	-1.5	-2.4	-3.1	·	·
CCCNC(=O)C1(C)CCN(Cc2ccc(OCc3ccccc3)cc2)C1 (stereo unspecified)	0.2	1.0	0.1	-0.6	·	·
COc1ccccc1-c1nnc(NC(=O)c2ccc(S(=O)(=O)N(C)C)cc2)o1	3.0	15.8	-8.4	12.3	·	·
NC(c1ccccc1)c1csc(NC(=O)Nc2ccc(OC(F)(F)F)cc2)n1 (stereo unspecified)	0.9	40.8*	-2.5	17.1	35.0*	12.9*
O=C(CSc1nc2ccccc2n1Cc1ccccc1Cl)N/N=C/c1ccccc1C(=O)O	3.3	38.8*	3.0	9.3	54.2*	15.6*
COc1ccc(C(=O)c2sc3nc(-c4ccccc4)ccc3c2N)cc1	·	·	-1.1	27.0	·	·
CCn1cc(/C=C(\NC(=O)c2ccccc2F)C(=O)N2CCCC2)c2ccccc21	·	·	-5.3	-4.3	·	·
Nc1[nH]n2c(=O)c3c(nc2c1N=Nc1ccccc1)CCCC3	2.5	34.6*	-14.0	15.5	8.4	3.4
O=[N+]([O-])c1ccccc1S(=O)c1ccccc1[N+](=O)[O-]	-1.0	0.5	1.9	3.8	·	·
c1ccc(CN=C2CCCc3ccccc3N2)cc1	0.3	0.0	0.7	-1.2	·	·
Cc1cccc(OCC(=O)Nc2nnc(-c3ccco3)s2)c1	0.7	9.0	-2.6	-2.2	·	·
CC(=O)N[C@H](Cc1c[nH]c2ccccc12)C(=O)O	-0.8	1.0	2.0	-2.2	·	·
COC(=O)[C@]12C[C@H](CC(=O)NCC34CC5CC(CC(C5)C3)C4)C(=O)N(Cc3ccco3)C1=C[C@H](C(C)(C)C)O[C@@H]2C	·	4.7	·	·	·	·
Cc1nc(C)c(C(=O)NNS(=O)(=O)c2ccccc2)s1	-1.9	-2.3	-1.4	0.1	·	·
COc1ccc([C@@H]2CC=C(C(=O)O)[C@H](c3ccc(Cl)cc3)N2S(=O)(=O)c2ccc(Cl)cc2)cc1	-0.3	59.1*	-6.5	3.0	74.2*	37.5*
CCN(CC)C(=O)C(=O)c1cccn1-c1c(Cl)cccc1C#N	-1.5	36.5*	-1.3	2.5	3.0	1.5
COc1ccc(OC)c(-n2c(-c3cc(-c4ccccc4)n[nH]3)n[nH]c2=S)c1	-0.2	7.1	-0.1	2.5	·	·
